Pf Dd2 growth: Plasmodium falciparum Dd2 growth inhibition; Potency, µM (doses to about 28.9 µM), inactives show at the top dose activity, negative = inhibition, usual class: inhibitors; 120,000 tested, 4.3% active; P. falciparum Dd2 growth, SYBR Green, 72 h; active = well fitted inhibition curve with a large enough effect;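 note: plate controls were DMSO vehicle for no effect and reference drug for full effect; nearly all actives have a fitted effect of over 65% in size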
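Infected erythrocytes (Dd2, 0.3% parasitemia, 2.5% hematocrit final) are added to compound in RPMI-1640/Albumax II medium, grown 72 h at 37C in low oxygen, then lysed with saponin/Triton-X containing SYBR Green and read by fluorescence.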
Numbers without * were called inactive; i = inactive; [ ] = dose if it differs, or a comment. Only a selection was taken, and hits are over-represented in it overall. Potency is the fitted concentration of half-maximal effect.

SMILES | Pf Dd2 growth
Cc1cc(CN(C)c2cc(C3CC(O)C3)ncn2)n[nH]1 (stereo not given) | -10.4%
COc1ccccc1-c1ccc2ncc(Nc3ccc4c(c3)OCO4)n2n1 | -4.7%[44.1 µM]
CCCN(CC1CC1)C(=O)c1c(OCC2CC2)cc(=O)n2c1CCCCC2 | 14.8%
Cc1nc(-c2c3n(c(=O)n(CC(=O)NCCCc4ccccc4)c2=O)CCCC3)no1 | 7.4%
COCCNc1ncnc2c1CN(c1ccc(OC)cc1)C(=O)CN2C | 23.5%
CCOC(=O)c1c(C)[nH]c(C)c1S(=O)(=O)N1CCC(C(=O)N2CCN(c3cc(C)ccc3C)CC2)CC1 | 67.5%
Cc1c(-c2ccccc2)n(-c2ccccc2O)c2nc3c(c(=O)n(C)c(=O)n3C)n12 | 3.16µM*
CNC(=O)[C@@H](Cc1ccccc1)N1CCC[C@H]1C(=O)NC1CC1 | i
Cc1nc(-c2cn(C3CCCN(C(=O)c4cccc(Cl)c4)C3)nn2)no1 (stereo not given) | i
CC1=C[C@@H](CNC(=O)CC(C)(C)CC(=O)O)[C@H](C(C)C)C[C@H]1Cc1nc2c(C)cccc2[nH]1 | -23.7%
CCN(C(=O)CSc1nnc(-c2ccc(Cl)cc2)o1)c1ccccc1 | 5.2%
O=C(c1cc2ccccc2oc1=O)N1CCC2(CCCN(Cc3ccccc3F)C2)C1 (stereo not given) | -1.9%
CC(C)CCN1CC[C@@H]2OCC(=O)N(Cc3c[nH]c4ccccc34)[C@H]2CC1 | i
Cc1ccc(-c2onc(C)c2C)cc1S(=O)(=O)NC1CCCCC1 | 23.7%
O=c1n(-c2ccc(F)cc2F)nc2n1CCN(Cc1ccc(C(F)(F)F)cc1)C2 | i
COc1ccc(C(=O)N2CC[C@@H]3CN(S(C)(=O)=O)[C@@H]3C2)cn1 | 41.5%
CCCc1nc(-c2nc(C3CCOC3)no2)cs1 (stereo not given) | -8.7%
COc1ccc2nc3n(c2c1)[C@@H](CNS(=O)(=O)c1ccccc1)COC3 | 8.91µM*
CCC(=O)N1CCc2cc(Br)cc(S(=O)(=O)NCCc3ccccc3Cl)c21 | -21.7%
NC(=O)CN1CCC(C(=O)NCCCc2csc(N)n2)CC1 | -13.0%
CCCN(CC1CCOC1)S(=O)(=O)c1ccc(C)c(Cl)c1 (stereo not given) | 2.4%[5.79 µM]
Cc1ccccc1N1CCCN(Cc2cccc(CCN)c2)CC1 | 8.91µM*
Cn1ccnc1CN1C(=O)NC2(CCNCC2)C1=O | 2.2%
O=C(Nc1ccccc1)N1Cc2[nH]cnc2C[C@H]1c1nc(-c2ccccc2)no1 | i
N#C/C(=C\c1c(Oc2ccc(Br)cc2)nc2ccccn2c1=O)c1nc2ccccc2s1 | 6.5%
SMILES | Pf Dd2 growth
c1cncc(CN2CCn3c(nnc3C3CCCNC3)C2)c1 (stereo not given) | 16.7%[44.1 µM]
CC(=O)N1CCCC2(C1)CN(C)c1ccc(C(=O)NCCOc3ccccc3)cc12 (stereo not given) | -20.0%[44.1 µM]
O=C(CCC1CCCC1)N1CCN(C(=O)N2CC3CC(C2)[C@H]2CCCC(=O)N2C3)CC1 (stereo not given in full) | i
Cc1ccc(Cn2c(C(=O)Nc3cccc(Cl)c3)cc3sccc32)cc1 | -24.4%
O=C(CCc1cc2n(n1)CCCN(C(=O)CCc1ccsc1)C2)NC1CC1 | -22.8%
O=C(Nc1ccc(C(F)(F)F)cc1)c1cc(S(=O)(=O)NC2CCCCC2)ccc1F | 7.08µM*
O=C(COc1ccccc1)Nc1ccc2nc(SCC(=O)N3CCCC3)sc2c1 | 11.2µM*
Cc1ccc(C(=O)N2CCC(Cc3nc(C(C)C)no3)CC2)cc1C | i
CN(C)c1ccc(C(=O)NC2CCN(c3cn[nH]c(=O)c3)CC2)cc1 | i
Cc1ccc2c(C(=O)NCc3ccccc3Cl)cc(NC(=O)C(C)C)cc2n1 | -19.3%
CN1CCN(c2nc3c(c(=O)[nH]2)CCN(Cc2ccccc2Br)CC3)CC1 | i[5.79 µM]
CCOc1cc(C2Sc3ccccc3NC3=C2C(=O)c2ccccc23)ccc1O (stereo not given) | 11.2µM*
COc1ccc(C(=O)NC[C@@H]2C=C(C)[C@H](Cc3nnc(-c4ccncc4)o3)C[C@H]2C(C)C)cc1 | 3.55µM*
Cc1ccc(S(=O)(=O)Nc2nc3n(n2)C(c2ccccc2Cl)C=C(c2ccccc2)N3)cc1 (stereo not given) | -1.8%
Cn1ccc(C(=O)N2CCC(c3nnc4n3C(C(=O)NCCc3ccc(Cl)cc3)CC4)CC2)n1 (stereo not given) | 12.2%
COc1ccccc1C(=O)N1CCCn2nc(C)c(-c3ccccc3Oc3ccccc3)c21 | -18.7%[44.1 µM]
O=C(NC1CCOC2(CCOCC2)C1)c1cn(CCN2CCNCC2)nn1 (stereo not given) | 16.0%
Cc1cccc(C(C(=O)NCc2nn(C)c3ccc(C)cc23)N(C)C)c1 (stereo not given) | i
O=C(NCc1cnc2c(c1)CCC2)C1NCCc2[nH]cnc21 (stereo not given) | i

Screening results as filed in PubChem BioAssay.
